The source of these data is PubChem BioAssay (NCI).

Each structure is given as a SMILES string. The panel holds about 83,000 compounds, 20% with a hit somewhere; the sample as a whole holds those more often.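 Interpretation: 100, growth as untreated; towards 0, rising growth inhibition; 0, no net growth; 0 to -100, cell death. Compounds scoring below 10 were considered active.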 Values without a mark were called inactive. Active and inactive are the calls of the source.

This test deals with MDA-MB-468 breast. Kind of test: NCI-60 one-dose screen, 48 h (100 = growth as untreated, 0 = no growth, -100 = all killed). As to conditions: 10 µM unless noted.
`CCc1cccc(NC(=O)CNc2cc(S(=O)(=O)N(C)C)cc(C)c2C)c1`: the growth is 87.3%.
The result for `CC1(C)CCC(C)(C)NC(=S)N1` reads 103%.
Regarding `CC[C@H](CO)Nc1nc(NCc2ccccc2)c2ncn(C(C)C)c2n1`, the growth is 85%.
The result for `CC(=O)c1c(C)nc(SCC(=O)Nc2ccc(Cl)cc2)n1-c1ccc(Cl)cc1` reads 71.3%.
Regarding `O=c1c2ccccc2oc2ccc(OCCCCCCN3CCCCCC3)cc12`, the growth was 20.2%.
As for `CCn1c(SCC(=O)N/N=C(\C)c2ccc(Cl)cc2)nc2c1c(=O)n(C)c(=O)n2C`, the growth is 96.6%.
The result for `Nc1c(C(=O)Nc2ccncc2)sc2nc3c(cc12)CCCCCCCC3` reads -75.7% (active); that for `COc1cc(-c2nccc3[nH]c(-c4ccc5cc[nH]c5c4)nc23)cc(OC)c1OC`, -36.7% (active); that for `O=C1NC(=O)C(=Cc2cc(-c3ccc(Cl)cc3)n(-c3ccccc3)n2)C(=O)N1`, 87.3%.
For `O=[N+]([O-])c1cccc([I+]c2ccccc2)c1`, the growth was 20.2%.
Regarding `OCC1OC2C(NC(=S)N2c2ccccc2)C(O)C1O` (stereo not given), the growth is 94.6%.
Turning to `CCNc1nc2c(cnn2C)c(=O)[nH]1`, the growth is 97.4%.
For the molecule `COc1ccc2c(c1)CCCN2c1c2ccccc2nc2ccccc12`, the growth was -3.81% (active).
Consider `CC[C@H](Nc1ncnc2nc[nH]c12)c1nc2cccc(NCc3ccc(C(=O)NO)nc3)c2c(=O)n1-c1ccccc1`, for which the growth was 11.1%.
As for `Cc1cc(-c2ccccc2)on1`, the growth was 109%.
As for `O=C(NO)c1ccc(Cn2c(=O)n(CCc3ccc(O)cc3)c(=O)c3ccccc32)cc1`, the growth is 29.8%.
The result for `CCOC(=O)C(C#N)=C1CCN(C)CC1` reads 123%; that for `Cc1cc(-c2ccccc2)nc2ccccc12`, 100%; that for `O=C(c1ccccc1)C(CN1CCCCC1)c1ccccc1` (stereo not given), -29.1% (active).
`O=C(O)c1ccc(Nc2ncc3c(n2)-c2ccc(Cl)cc2C(c2c(F)cccc2F)=NC3)cc1`: the growth was 35%.
The result for `CS(=O)(=O)Nc1ccc(Nc2c3ccccc3nc3cc([N+](=O)[O-])ccc23)cc1` reads -43.3% (active); that for `Cc1ccc(Nc2nc(N)nc(CSCC(=O)NN)n2)cc1`, 95.7%; that for `Cc1cccc(-c2nc(Nc3ccc4ncsc4c3)c3ccccc3n2)n1`, 72.3%.
Turning to `CN(C)Cc1c(-c2ccccc2)[nH]c2ccccc12`, the growth was 103%.
Consider `CC1CCc2cc(F)cc3c(=O)c(C(=O)O)cn1c23` (stereo not given), for which the growth is 109%.
In the case of `COc1ccc(OC)c2ncccc12`, the growth is 89.9%.
Consider `COCCn1cc(-c2csc(-c3cn(C)c4ccc(F)cc34)n2)c2cccnc21`, for which the growth was 21.3%.
In the case of `C=C(C)[C@@H]1CC[C@]2(C(=O)N3CCN(C)CC3)CC[C@]3(C)[C@H](CC[C@@H]4[C@@]5(C)CCC(=O)C(C)(C)[C@@H]5CC[C@]43C)[C@@H]12`, the growth is 77.3%.
Consider `COc1ccc(NC(=O)C2CC3C=CC2C3)c([N+](=O)[O-])c1` (stereo not given), for which the growth is 93.1%.
As to `Cc1ccc(Nc2cccc3ccccc23)cc1`, the growth is -11.7% (active).
Turning to `CCN(CCO)CC(=O)c1cc(Cl)cc(Cl)c1Cl`, the growth was 110%.
As to `Cc1[nH]n(-c2ccccc2)c(=O)c1C=NC(=S)C(N)=S`, the growth was 95.9%.
Regarding `CN(C)CCCCC(C(=O)CBr)(c1ccccc1)c1ccccc1`, the growth was -53.1% (active).
`O=C(/C=C/c1ccc(C(F)(F)F)cc1)c1ccc(Nc2nc(NCCO)nc(NCCO)n2)cc1`: the growth is 19.9%.
The result for `C=CCCCCOc1ccccc1-c1cnc(OCCCCC=C)n1C` reads 25.5%.
For `COc1ccccc1C(=O)Nc1cccc(NC(=O)c2ccoc2C)c1`, the growth was 14%.
The result for `COc1ccc(CCN2C(=O)CSC2=S)cc1` reads 12.9%; that for `O=C(c1ccncc1)N1N=C(c2ccc(Cl)cc2)C[C@H]1c1cn(-c2ccccc2)nc1-c1ccccc1`, 88.5%.
Under `C[n+]1c2ccccc2nc2ccccc21` stands 9.7% (active); under `COc1cc(-c2nc3ccccc3[nH]2)ccc1OCC(=O)N=Nc1c(O)[nH]c2ccc(Cl)cc12`, -78.9% (active).
